Results on 15 compounds are retold here after PubChem BioAssay (NCATS).

Assay [1] can be described thus: Quantitative High-Throughput drug screen in 47 multiple myeloma cell lines against the NCATS MIPE library collection: LP1_DSMZ cell viability assay (AID 1918982). Note: nearly all actives have a fitted effect of over 35% in size. The procedure, abridged:
(§1)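 Inhibition of viability over 48 h was scored by ATP content (CellTiter-Glo) in 500-cell wells. Zero and full viability were defined by media-only and DMSO-only wells.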

Assay [2] is described as follows: Quantitative High-Throughput drug screen in 47 multiple myeloma cell lines against the NCATS MIPE library collection: KMS28PE_JCRB cell viability assay (AID 1918983). Note: nearly all actives have a fitted effect of over 35% in size. The procedure, abridged:
as §1

Assay [3] is described as follows: Quantitative High-Throughput drug screen in 47 multiple myeloma cell lines against the NCATS MIPE library collection: L363_DSMZ cell viability assay (AID 1918984). Note: nearly all actives have a fitted effect of over 40% in size. The procedure, abridged: as §1
Assay [4] is described as follows: Quantitative High-Throughput drug screen in 47 multiple myeloma cell lines against the NCATS MIPE library collection: KMS34_JCRB cell viability assay (AID 1918985). Note: nearly all actives have a fitted effect of over 40% in size. An outline of the steps: as §1
A short description of assay [5]: Quantitative High-Throughput drug screen in 47 multiple myeloma cell lines against the NCATS MIPE library collection: OCIMY7_PLB cell viability assay (AID 1918987). Note: nearly all actives have a fitted effect of over 65% in size. The note with it: OCI-MY7 myeloma viability, CellTiter-Glo ATP, 48 h; viability (% of DMSO): at 45.8 µM (top of the series). An outline of the steps:
as §1

A short description of assay [6]: Quantitative High-Throughput drug screen in 47 multiple myeloma cell lines against the NCATS MIPE library collection: OCIMY5_PLB cell viability assay (AID 1918988). Note: nearly all actives have a fitted effect of over 65% in size. An outline of the steps:
as §1

The nature of assay [7]: Quantitative High-Throughput drug screen in 47 multiple myeloma cell lines against the NCATS MIPE library collection: OPM1_PLB cell viability assay (AID 1918989). Note: nearly all actives have a fitted effect of over 40% in size. The procedure, abridged:
as §1

A short description of assay [8]: Quantitative High-Throughput drug screen in 47 multiple myeloma cell lines against the NCATS MIPE library collection: XG6_PLB cell viability assay (AID 1919865). Note: nearly all actives have a fitted effect of over 40% in size. The procedure, abridged: as §1
Assay [9] is described as follows: Quantitative High-Throughput drug screen in 47 multiple myeloma cell lines against the NCATS MIPE library collection: SKMM1_PLB cell viability assay (AID 1919863). Note: nearly all actives have a fitted effect of over 35% in size. The note with it: SKMM1 myeloma viability, CellTiter-Glo ATP, 48 h; viability: active compounds read low. An outline of the steps:
as §1
For orientation: Cellular ATP, detected with luciferase, serves as a proxy for viable cell number.

Assay [10] in a line: Quantitative High-Throughput drug screen in 47 multiple myeloma cell lines against the NCATS MIPE library collection: U266_ATCC cell viability assay (AID 1919864). Note: nearly all actives have a fitted effect of over 35% in size. An outline of the steps:
as §1

Records with an inconclusive call do not appear. Unmarked numbers belong to inactive results. Activity calls are given as the source filed them. Calls come from the whole dose curve; as a rule, active = well fitted cell-killing curve with a large enough effect; inconclusive = small, poorly fitted or top-dose-only effect, or effect the other way; inactive = no such curve, though single readings can be large or run the other way. Starred links: 1 amine or outer side, 2 acyl side, 3 side chain; linkers in the order of their positions; H or OH if unused. Positions of bridges follow the written chain, without caps; N, C: chain ends. Non-standard residues stand in square brackets, D forms with d. Residues, ends and D or L forms follow the SMILES beside them. Chains are numbered I, II in the order given. *: point of attachment. Actinocin(9to1) = Cc1c2oc3c(C)ccc(C(=O)[*:1])c3nc-2c(C(=O)[*:2])c(N)c1=O; NMeV = CN[CH](C(=O)O)C(C)C; Cbz = O=C(OCc1ccccc1)*; Sar = CNCC(=O)O

The viability is a read-out of living cells in per cent, often relative to untreated cells.
Potency is the fitted concentration of half-maximal effect.

Consider `CCCCCCCCc1ccc(CCC(N)(CO)CO)cc1`, for which the Potency was 13.2 µM (active) in [1]; 18.7 µM (active) in assay [2]; 4.18 µM (active) in assay [3]; 14.8 µM (active) in assay [4]; 11.8 µM (active) in [5]; 14.8 µM (active) in assay [6]. Further, the Potency was 4.69 µM (active) in [7] and 3.32 µM (active) in assay [8].

Consider `CC(C)C[C@@H](C=O)NC(=O)[C@H](CC(C)C)NC(=O)[C@H](CC(C)C)NC(=O)OCc1ccccc1` (Cbz-Leu-Leu-Leu-aldehyde), for which the Potency in assay [1] is 0.662 µM (active); in assay [2] it was 0.209 µM (active); in [3], 0.118 µM (active); in [4] it was 0.235 µM (active); in [5], 0.296 µM (active); in assay [6], 0.372 µM (active). Moreover, the Potency in assay [7] was 0.296 µM (active); in assay [9], 1.18 µM (active); in assay [10] it was 0.166 µM (active); in assay [8], 0.105 µM (active).

For the compound `C[C@H](NCc1ccc(OCc2cccc(F)c2)cc1)C(N)=O`, the Potency in assay [1] is 11.8 µM (active); in [2] it was 9.35 µM (active); in assay [3] it was 1.48 µM (active); in assay [4], 10.5 µM (active); in assay [5], 3.32 µM (active); in assay [6], 7.43 µM (active). Also, the Potency in assay [7] was 2.64 µM (active); in assay [9], 18.7 µM (active); in [10] it was 7.43 µM (active); in [8] it was 1.66 µM (active).

Take `Cn1cc(C2=C(c3c4n(c5ccccc35)CCC(CN)C4)C(=O)NC2=O)c2ccccc21` (centres undefined): the Potency is 10.5 µM (active) in assay [1]; 18.7 µM (active) in assay [2]; 7.43 µM (active) in [3]; 11.8 µM (active) in assay [4]; 7.43 µM (active) in assay [5]; 8.33 µM (active) in assay [6]. Moreover, the Potency in assay [7] was 7.43 µM (active); in assay [9], 20.9 µM (active).

In the case of `COc1cc(OC)cc(-c2ccc3ncc4ccc(=O)n(-c5ccc(N6CCNCC6)c(C(F)(F)F)c5)c4c3c2)c1`, the Potency is 5.9 µM (active) in [1]; 5.26 µM (active) in assay [2]; 0.833 µM (active) in assay [3]; 6.62 µM (active) in [4]; 1.18 µM (active) in assay [5]; 1.32 µM (active) in assay [6]. Also, the Potency in assay [7] is 4.69 µM (active); in assay [9], 13.2 µM (active).

Turning to `O=C1CSC(=O)N1C(CCc1ccncc1)COc1ccc(-c2cccc([N+](=O)[O-])c2)cc1` (centres undefined), the Potency in [1] is 5.9 µM (active); in assay [2] it was 9.35 µM (active); in assay [4], 8.33 µM (active); in assay [5] it was 20.9 µM (active); in assay [6] it was 2.35 µM (active); in [7] it was 16.6 µM (active). Further, the Potency in assay [10] is 8.33 µM (active); in [8], 13.2 µM (active). Moreover, the Potency entry in [3] was “inactive”.

Regarding `COc1cccc2c1C(=O)c1c(O)c3c(c(O)c1C2=O)C[C@@](O)(C(=O)CO)C[C@H]3O[C@H]1C[C@H](N)[C@H](O)[C@H](C)O1`, the Potency in [1] was 0.0743 µM (active); in assay [2], 0.166 µM (active); in assay [3] it was 0.743 µM (active); in assay [4] it was 0.235 µM (active); in assay [5] it was 0.166 µM (active); in assay [6], 0.166 µM (active). The Potency is 0.526 µM (active) in assay [7], 0.209 µM (active) in assay [9], 0.372 µM (active) in assay [10] and 0.132 µM (active) in assay [8].

For the compound `O=C1NCCc2[nH]c(-c3ccncc3)cc21`, the Potency in assay [1] is 4.18 µM (active); in assay [2], 4.69 µM (active); in assay [3], 2.35 µM (active); in [4], 5.26 µM (active); in assay [5], 2.09 µM (active); in [6], 8.33 µM (active). Besides, the Potency in assay [7] is 4.69 µM (active); in assay [9], 5.26 µM (active); in [10], 2.64 µM (active); in assay [8] it was 1.87 µM (active).

As for `CN1[C@H]2CC(OC(=O)[C@@H](CO)c3ccccc3)C[C@H]1[C@H]1O[C@H]12` (some centres undefined), the Potency result in assay [1], in [2], in [3], in [4], in assay [5] and in assay [6] was “inactive” in each case. For the same compound, the Potency entry in [7] and in [8] was “inactive” in each case.

In the case of `Cc1c2oc3c(C)ccc(C(=O)NC4C(=O)NC(C(C)C)C(=O)N5CCCC5C(=O)N(C)CC(=O)N(C)C(C(C)C)C(=O)OC4C)c3nc-2c(C(=O)NC2C(=O)NC(C(C)C)C(=O)N3CCCC3C(=O)N(C)CC(=O)N(C)C(C(C)C)C(=O)OC2C)c(N)c1=O` (centres undefined) (I: TVP[Sar][NMeV] / II: TVP[Sar][NMeV]; ester I:1-I:C, II:1-II:C; linker I:N-II:N via Actinocin(9to1); configuration not given here), the Potency entry in assay [1], in assay [2], in [3], in assay [4], in [5] and in assay [6] was “inactive” in each case. Besides, the Potency result in assay [7], in assay [10] and in assay [8] was “inactive” in each case. Also, the viability in assay [9] is -11%.

Turning to `CC(=O)NCC(=O)N1[C@H]2CC[C@H]1c1cc(Nc3ncc(C(F)(F)F)c(NC4CCC4)n3)ccc12`, the Potency in [1] is 7.43 µM (active); in [2] it was 4.18 µM (active); in [3] it was 0.935 µM (active); in assay [4] it was 0.833 µM (active); in assay [5], 0.0935 µM (active); in assay [6], 1.18 µM (active). Also, the Potency was 0.59 µM (active) in assay [7], 20.9 µM (active) in assay [9] and 1.18 µM (active) in [8].

Regarding `CN(C)c1ccc2cc(C(=O)N[C@@H](CCCN=C(N)CCl)C(=O)NCc3ccccc3)ccc2c1`, the Potency is 14.8 µM (active) in [1]; 11.8 µM (active) in [2]; 6.62 µM (active) in assay [3]; 8.33 µM (active) in [4]; 13.2 µM (active) in assay [5]; 4.18 µM (active) in assay [6]. The Potency was 7.43 µM (active) in [7], 18.7 µM (active) in [9], 2.96 µM (active) in assay [10] and 0.935 µM (active) in assay [8].

As for `CC(Oc1ccc(O)cc1)(P(=O)(O)O)P(=O)(O)O`, the Potency result in assay [1], in assay [2], in assay [3], in assay [4] and in [8] was “inactive” throughout.

On to `C[C@@H]1CC[C@@]2(OC1)OC1CC3C4CC=C5CC(O)CCC5(C)C4CCC3(C)C1[C@@H]2C` (some centres undefined), for which the Potency entry in assay [1], in [2], in [3], in assay [4], in assay [5] and in [7] was “inactive” throughout. In addition, the viability in [9] was 155%.

As to `COC(=O)[C@H](CCCN=C(N)N)NS(=O)(=O)c1ccc(C)cc1`, the Potency result in assay [1], in assay [2], in assay [3], in assay [4], in assay [6] and in assay [7] was “inactive” in each case. In addition, the viability in assay [9] was 122%.
